56 molecules from paper PMC4336329 (PLoS ONE, 2015) can be followed below.

The campaign covered roughly 310,000 compounds. About 2,200 (0.71%) showed an effect of 50% or more. Effects have a minus sign here. This excerpt belongs to a sample that is enriched for strong results.

In the assay the target is human ether-à-go-go-related gene (hERG) potassium channel (human, UniProt Q12809). Briefly: primary screen, population patch clamp on CHO cells stably expressing hERG; higher = less effect of the substance.
Chain of human ether-à-go-go-related gene (hERG) potassium channel (Q12809 whole entry, looked up): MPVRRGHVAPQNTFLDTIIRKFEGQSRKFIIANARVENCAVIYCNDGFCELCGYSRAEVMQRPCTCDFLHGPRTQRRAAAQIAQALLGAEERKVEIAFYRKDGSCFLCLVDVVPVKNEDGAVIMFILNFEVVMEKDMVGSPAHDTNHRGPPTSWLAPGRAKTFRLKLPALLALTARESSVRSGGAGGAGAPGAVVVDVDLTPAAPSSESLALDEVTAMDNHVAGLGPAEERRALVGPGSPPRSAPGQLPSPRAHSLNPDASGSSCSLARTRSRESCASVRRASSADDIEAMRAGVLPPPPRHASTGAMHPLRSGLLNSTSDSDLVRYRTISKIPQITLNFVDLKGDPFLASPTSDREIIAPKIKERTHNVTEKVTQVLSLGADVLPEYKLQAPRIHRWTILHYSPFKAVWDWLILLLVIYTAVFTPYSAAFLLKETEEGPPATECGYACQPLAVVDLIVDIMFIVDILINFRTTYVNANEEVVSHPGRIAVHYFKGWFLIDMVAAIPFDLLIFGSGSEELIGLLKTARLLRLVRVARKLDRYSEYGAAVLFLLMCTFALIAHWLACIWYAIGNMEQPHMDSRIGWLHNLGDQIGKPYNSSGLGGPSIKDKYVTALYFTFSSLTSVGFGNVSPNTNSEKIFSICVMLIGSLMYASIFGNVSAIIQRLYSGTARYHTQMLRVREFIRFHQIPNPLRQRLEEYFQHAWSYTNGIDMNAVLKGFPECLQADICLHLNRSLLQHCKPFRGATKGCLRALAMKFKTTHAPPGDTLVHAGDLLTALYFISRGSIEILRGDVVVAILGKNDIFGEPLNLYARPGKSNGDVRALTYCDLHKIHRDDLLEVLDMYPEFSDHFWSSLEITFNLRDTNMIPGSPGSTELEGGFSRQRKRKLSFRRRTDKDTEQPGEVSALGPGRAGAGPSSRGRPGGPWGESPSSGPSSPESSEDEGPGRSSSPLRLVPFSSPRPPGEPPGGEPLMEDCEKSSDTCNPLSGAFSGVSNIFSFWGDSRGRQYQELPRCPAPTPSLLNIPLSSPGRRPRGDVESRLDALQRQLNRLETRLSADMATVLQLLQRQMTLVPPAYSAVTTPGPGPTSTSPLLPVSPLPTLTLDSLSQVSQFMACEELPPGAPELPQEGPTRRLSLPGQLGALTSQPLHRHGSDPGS
Turning to `O=C(Oc1ccc(C(=S)N2CCOCC2)cc1)c1ccccc1`, the “hERG current change (%, negative = inhibition) at 1uM” value is recorded as 28.6%.

In the case of `CC(=O)Nc1ccc(NC(=O)COc2ccc(S(=O)(=O)NC(C)c3ccccc3)cc2)cc1` (centres unmarked), the “hERG current change (%, negative = inhibition) at 1uM” value was determined as 17.5%.

In the case of `Cc1ccc(NC(=O)NC2CCCCCCC2)cc1C`, the “hERG current change (%, negative = inhibition) at 1uM” value came to 11.5%.

Regarding `COc1ccc(/C=C2\SC(=S)N(CCC(=O)N3CCCCC3)C2=O)cc1`, the “hERG current change (%, negative = inhibition) at 1uM” value was found to be -2.37%.

Take `CCC(=O)OC1(c2ccccc2)C(C)CN(C)CC1C.Cl` (centres unmarked): the “hERG current change (%, negative = inhibition) at 1uM” value turned out to be 8.82%.

As to `O=[N+]([O-])c1ccc(OCC(O)CN2CCN(c3ccccc3F)CC2)cc1` (centres unmarked), the “hERG current change (%, negative = inhibition) at 1uM” value is -77.6%.

Regarding `CC1CCCC(NC(=O)CCCn2c(=S)[nH]c3ccccc3c2=O)C1C` (centres unmarked), the “hERG current change (%, negative = inhibition) at 1uM” value is 5.25%.

On to `CCc1cc(=O)oc2c(C)c(OCC(=O)NCCCn3ccnc3)ccc12`, for which the “hERG current change (%, negative = inhibition) at 1uM” value is on record as 5.28%.

On to `C/C(=N\N1C(=O)CSC1=S)c1ccc(Br)cc1`, for which the “hERG current change (%, negative = inhibition) at 1uM” value is listed as 1.48%.

As for `O=C(O)C(=O)O.O=[N+]([O-])c1cccc(CN2CCN(Cc3ccc(Cl)cc3)CC2)c1`, the “hERG current change (%, negative = inhibition) at 1uM” value is reported as -27.2%.

As for `C=C(C)CNC(=O)CCc1nnc(C2(c3ccc(Cl)cc3)CCC2)o1`, the “hERG current change (%, negative = inhibition) at 1uM” value is given as 12.3%.

Take `CCN1CCN(S(=O)(=O)c2ccc(Cl)c(C(=O)NC(C)c3ccccc3Cl)c2)CC1` (centres unmarked): the “hERG current change (%, negative = inhibition) at 1uM” value turned out to be 5.99%.

Consider `CN(C)C(C)(C)C#CCC(c1ccccc1)c1ccccc1.Cl`, for which the “hERG current change (%, negative = inhibition) at 1uM” value is on record as 5.49%.

For `COCCN(CC1CCCN(C2Cc3ccccc3C2)C1)C(=O)CCC(N)=O` (centres unmarked), the “hERG current change (%, negative = inhibition) at 1uM” value is -70.8%.

Take `CN(C)CCCn1c(SCC(=O)Nc2nc(-c3cccc(Br)c3)cs2)nc2ccccc2c1=O`: the “hERG current change (%, negative = inhibition) at 1uM” value is recorded as -3.37%.

In the case of `COc1ccc(CC2(CO)CCN(C(C)Cc3ccc(Cl)cc3)CC2)cc1` (centres unmarked), the “hERG current change (%, negative = inhibition) at 1uM” value is reported as -80%.

As to `CN(Cc1ccccc1)C(=O)N1CCOCC1`, the “hERG current change (%, negative = inhibition) at 1uM” value is recorded as 17.7%.

`COc1ccc(CN2CCN(c3ccccc3OC)CC2)c(OC)c1.O=C(O)C(=O)O`: the “hERG current change (%, negative = inhibition) at 1uM” value is on record as -47.7%.

For `CCOCc1c(C(=O)NCc2ccccc2CN2CCCC2)oc2ccccc12`, the “hERG current change (%, negative = inhibition) at 1uM” value was -60.1%.

Turning to `O=C(O)c1ccc2c(=O)[nH]c(CN3CCOCC3)nc2c1`, the “hERG current change (%, negative = inhibition) at 1uM” value is reported as 15.6%.

In the case of `COc1nnc(-c2ccc(C)c(S(=O)(=O)NC(C)C)c2)c2ccccc12`, the “hERG current change (%, negative = inhibition) at 1uM” value is on record as -5.36%.

For the molecule `CCCN1CCC(=O)N([C@H](CSc2ccccc2)CC(C)C)CC1`, the “hERG current change (%, negative = inhibition) at 1uM” value stood at -31.8%.

For the molecule `O=C(CNC(=O)c1ccccc1O)N/N=C/c1ccccn1`, the “hERG current change (%, negative = inhibition) at 1uM” value is recorded as 4.2%.

On to `CCCC(O)(CCN1CCOCC1)c1ccc(Cl)cc1` (centres unmarked), for which the “hERG current change (%, negative = inhibition) at 1uM” value was 6.26%.

On to `Cc1ccccc1C(=O)c1cccn1CC(=O)NCCCN1CC(C)CC(C)C1` (centres unmarked), for which the “hERG current change (%, negative = inhibition) at 1uM” value is listed as -59%.

In the case of `CCOC(=O)C1CCN(C(=O)C2CCN(C(=O)c3ccc([N+](=O)[O-])cc3)CC2)CC1`, the “hERG current change (%, negative = inhibition) at 1uM” value worked out at -28.2%.

With `Cc1cccc2c(N)c3c(nc12)N(C)CC3.O=C(O)C(=O)O`, the “hERG current change (%, negative = inhibition) at 1uM” value is given as 7.57%.

For the molecule `CC(=O)c1ccc(S(=O)(=O)N2CCCC(N(C)CCc3ccccn3)C2)cc1` (centres unmarked), the “hERG current change (%, negative = inhibition) at 1uM” value worked out at -44.4%.

On to `COc1ccc(NC(=S)N(CCCN2CCCCC2)Cc2cccs2)cc1`, for which the “hERG current change (%, negative = inhibition) at 1uM” value is -50.1%.

Consider `Cc1ccc(S(=O)(=O)CC(O)COc2ccc(F)cc2Cl)c(C)c1` (centres unmarked), for which the “hERG current change (%, negative = inhibition) at 1uM” value is recorded as 7.06%.

`Cc1csc(NC(=O)CCCc2cccs2)n1`: the “hERG current change (%, negative = inhibition) at 1uM” value came to 1.69%.

For the molecule `COc1cccc(C(=O)NCCS(=O)(=O)N2CCC(C)CC2)c1`, the “hERG current change (%, negative = inhibition) at 1uM” value was 3.89%.

Consider `COc1ccc(C(=O)CN(C(=O)c2ccc(Cl)cc2)N2C(=O)C3CCCCC3C2=O)cc1` (centres unmarked), for which the “hERG current change (%, negative = inhibition) at 1uM” value is 10.8%.

As to `O=C1Nc2c(c(=O)[nH]c(=O)n2Cc2ccccc2)C1(NS(=O)(=O)c1ccccc1)C(F)(F)F` (centres unmarked), the “hERG current change (%, negative = inhibition) at 1uM” value is 14.5%.

`Cc1nc2ccccc2c2oc(C(=O)N3CCN(C(=O)c4ccco4)CC3)cc12`: the “hERG current change (%, negative = inhibition) at 1uM” value was found to be -23.2%.

For the molecule `Nc1nc(CN2CCCCCC2)nc(Nc2ccccc2)n1`, the “hERG current change (%, negative = inhibition) at 1uM” value is given as -31.9%.

Consider `CN1/C(=C\C=C\C2=[N+](C)c3ccc4ccccc4c3C2(C)C)C(C)(C)c2ccccc21.[O-][Cl+3]([O-])([O-])[O-]`, for which the “hERG current change (%, negative = inhibition) at 1uM” value is given as -43.6%.

As to `CC(O)[C@H]1CNCCN1CCc1cccc2ccccc12` (some centres unmarked), the “hERG current change (%, negative = inhibition) at 1uM” value was found to be 5.81%.

Consider `O=C(Nc1ccccc1)N1CCN(c2ncccn2)CC1`, for which the “hERG current change (%, negative = inhibition) at 1uM” value is recorded as 6.7%.

As for `Cl.OCCN1CCN(c2nc(NCc3ccco3)c3ccccc3n2)CC1`, the “hERG current change (%, negative = inhibition) at 1uM” value turned out to be -39.4%.

On to `CC(=O)N1CCN(c2ccnc3cc(Cl)ccc23)CC1`, for which the “hERG current change (%, negative = inhibition) at 1uM” value was -23.2%.

For the molecule `c1ccc(OCc2nn3c(-c4ccccn4)nnc3s2)cc1`, the “hERG current change (%, negative = inhibition) at 1uM” value came out at 12.2%.

For the molecule `Cc1[nH]n(-c2ccccc2)c(=O)c1C=Nc1ccc(S(=O)(=O)Nc2nccs2)cc1`, the “hERG current change (%, negative = inhibition) at 1uM” value is 12.2%.

Turning to `Fc1ccc(CSc2ccc3nnc(-c4ccccn4)n3n2)cc1`, the “hERG current change (%, negative = inhibition) at 1uM” value is -92.9%.

Take `O=C(O)C(=O)O.O=[N+]([O-])c1ccc(OCCN2CCNCC2)cc1`: the “hERG current change (%, negative = inhibition) at 1uM” value is -52.2%.

For `CCOC(=O)/C=C/C(=O)Nc1ccc(S(=O)(=O)Nc2cc(C)on2)cc1`, the “hERG current change (%, negative = inhibition) at 1uM” value came to 10.3%.

For the molecule `O=C(Nc1ccccc1N1CCOCC1)c1ccc([N+](=O)[O-])o1`, the “hERG current change (%, negative = inhibition) at 1uM” value is on record as -1%.

For the molecule `CSCCCN1CCC(n2nccc2NC(=O)CCCc2ccccc2)CC1`, the “hERG current change (%, negative = inhibition) at 1uM” value is recorded as -28.5%.

`COc1ccc(NC(=O)C2CCC(C)(C(=O)O)C2(C)C)cc1` (centres unmarked): the “hERG current change (%, negative = inhibition) at 1uM” value is recorded as 11.1%.

Turning to `Cc1ccc(CN(c2ccc(C(=O)NCc3cccnc3)cc2)S(C)(=O)=O)cc1`, the “hERG current change (%, negative = inhibition) at 1uM” value is 1.51%.

`CC1CCC(C(C)C)C(OC(=O)Cn2c(-c3ccccc3)[n+](C)c3ccccc32)C1.[Cl-]` (centres unmarked): the “hERG current change (%, negative = inhibition) at 1uM” value was -42.1%.

As for `O=C(/C=C/c1ccc([N+](=O)[O-])cc1)NCCN1C(=O)S/C(=C\c2ccc(F)cc2)C1=O`, the “hERG current change (%, negative = inhibition) at 1uM” value is listed as 2.19%.

`CN=C1c2c(-c3ccccc3)c3cc(OC)ccc3n2CCN1C.Cl`: the “hERG current change (%, negative = inhibition) at 1uM” value is -31.6%.

Consider `CN(C)C(=S)NC(=O)C12CC3(C)CC(C)(CC(C)(C3)C1)C2`, for which the “hERG current change (%, negative = inhibition) at 1uM” value is 12.9%.

With `CCOC(=O)N1CCC(N2C(=O)c3ccccc3C2Nc2ccccc2C)CC1` (centres unmarked), the “hERG current change (%, negative = inhibition) at 1uM” value was -8.54%.

On to `CCN(CC)C(=O)C1CCN(Cc2ccc(OCc3ccccc3)cc2)CC1.O=C(O)C(=O)O`, for which the “hERG current change (%, negative = inhibition) at 1uM” value was -13.3%.
